# In PubChem BioAssay (EPA / NIEHS):
# Inconclusive results are not listed. Activity calls are given as the source filed them. The calls were made as follows, unless noted: active = hit-call score of the fitted dose curve at least 0.9, where 1 is the maximum; inconclusive = response in the unintended direction; inactive = score below 0.9.
# How the values were obtained:
# [1] = target: Retinoic acid receptor RXR-alpha (Homo sapiens) (UniProt P19793); experiment: ATG_RXRa_TRANS: Attagene TRANS-FACTORIAL HepG2 Assay for human Retinoid X Receptor alpha (RXRa) (AID 2283012)
# Procedure, shortened: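 Chimeric NR-GAL4 trans-activation in HepG2, 24 h treatment; reporter transcripts quantified by fluorescence on capillary electrophoresis, analysed for upward change from DMSO.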
# [2] = target: human Thyroid Receptor alpha (THRa1), THRA (gene 7067) (UniProt P10827); experiment: ATG_THRa1_TRANS: Attagene TRANS-FACTORIAL HepG2 Assay for human Thyroid Receptor alpha (THRa1) (AID 2283014)
# Procedure, shortened: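 Reporter transcript induction, read by capillary electrophoresis of 6-FAM-labelled RT-PCR products, reflects activity of a transfected THRa1-Gal4 fusion in HepG2 liver cells. Cells were dosed for 24 h; activity was fitted in the positive direction against DMSO.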
# [3] = target: human Retinoid X Receptor beta (RXRb), RXRB (gene 6257) (UniProt P28702); experiment: ATG_RXRb_TRANS: Attagene TRANS-FACTORIAL HepG2 Assay for human Retinoid X Receptor beta (RXRb) (AID 2283013)
# Procedure, shortened: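 After a 24 h incubation with test chemical, transfected HepG2 cells carrying NR-Gal4 fusions and GAL4-UAS reporter transcription units yield RNA whose reporter cDNA is FAM-labelled, HpaI-cut and sized by capillary electrophoresis; increases over DMSO are scored.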
# [4] = target: human Vitamin D Receptor (VDR), VDR (gene 7421) (UniProt P11473); experiment: ATG_VDR_TRANS: Attagene TRANS-FACTORIAL HepG2 Assay for human Vitamin D Receptor (VDR) (AID 2283022)
# Procedure, shortened: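 Steps: transfect HepG2 with GAL4-UAS-driven reporter constructs; dose compounds 24 h; isolate RNA, reverse-transcribe, PCR-amplify with 6-FAM-labelled primer extension and HpaI digestion; quantify fragments by capillary electrophoresis relative to DMSO.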
# [5] = read-out: Interleukin-1 alpha (IL1a), IL1A (gene 3552); experiment: BSK_BE3C_IL1a: BioMAP Diversity Plus: BE3C Assay for Interleukin-1 alpha (IL1a) Biomarker Activity (AID 2283016; active = hit-call score of the fitted dose curve at least 0.9, where 1 is the maximum; inactive = score below 0.9); conditions: primary human bronchial epithelial cells; actives raise or lower the signal
# Procedure, shortened: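 Measured in human lung primary bronchial epithelial cells: IL-1a by ELISA at 24 h after dosing, with bidirectional fitting against DMSO.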
# [6] = read-out: Monocyte Chemoattractant Protein-1 (MCP1), CCL2 (gene 6347); experiment: BSK_3C_MCP1: BioMAP Diversity Plus: 3C Assay for Monocyte Chemoattractant Protein-1 (MCP1) Biomarker Activity (AID 2283017; active = hit-call score of the fitted dose curve at least 0.9, where 1 is the maximum; inactive = score below 0.9); conditions: primary human endothelial cells (HUVEC); actives raise or lower the signal
# Procedure, shortened: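 ELISA read-out of MCP-1 from human umbilical vein endothelial cell cultures harvested 24 h post-dosing. Gain or loss of signal was fitted relative to DMSO.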
# [7] = read-out: Monocyte Chemoattractant Protein-1 (MCP1), CCL2 (gene 6347); experiment: BSK_4H_MCP1: BioMAP Diversity Plus: 4H Assay for Monocyte Chemoattractant Protein-1 (MCP1) Biomarker Activity (AID 2283018; active = hit-call score of the fitted dose curve at least 0.9, where 1 is the maximum; inactive = score below 0.9); conditions: primary human endothelial cells (HUVEC); actives raise or lower the signal
# Procedure, shortened: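 Primary human umbilical vein endothelium is exposed to chemical for 24 h before MCP-1 is assayed by ELISA. Concentration-response fitted bidirectionally relative to DMSO.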
# [8] = read-out: Human Leukocyte Antigen - DR isotype (HLADR), HLA-DRA (gene 3122); experiment: BSK_3C_HLADR: BioMAP Diversity Plus: 3C Assay for Human Leukocyte Antigen - DR isotype (HLADR) Biomarker Activity (AID 2283019; active = hit-call score of the fitted dose curve at least 0.9, where 1 is the maximum; inactive = score below 0.9;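 as to outcome: ELISA of cell-surface HLA-DR on HUVEC 24 h after dosing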); conditions: primary human endothelial cells (HUVEC); actives raise or lower the signal
# Procedure, shortened: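 ELISA readout of surface HLA-DR on human umbilical vein endothelium, taken 24 h after chemical treatment. Gain- and loss-of-signal were both fitted relative to DMSO.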
# [9] = read-out: Interleukin-8 (IL8), CXCL8 (gene 3576); experiment: BSK_3C_IL8: BioMAP Diversity Plus: 3C Assay for Interleukin-8 (IL8) Biomarker Activity (AID 2283020; active = hit-call score of the fitted dose curve at least 0.9, where 1 is the maximum; inactive = score below 0.9); conditions: primary human endothelial cells (HUVEC); actives raise or lower the signal
# Procedure, shortened: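 Using DMSO-treated wells as the baseline, bidirectional curve fitting was applied to ELISA-measured IL-8 from human umbilical vein endothelial cultures sampled 24 h after compound addition.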
# [10] = read-out: Monokine induced gamma interferon (MIG), CXCL9 (gene 4283); experiment: BSK_3C_MIG: BioMAP Diversity Plus: 3C Assay for Monokine induced gamma interferon (MIG) Biomarker Activity (AID 2283021; active = hit-call score of the fitted dose curve at least 0.9, where 1 is the maximum; inactive = score below 0.9); conditions: primary human endothelial cells (HUVEC); actives raise or lower the signal
# Procedure, shortened: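 ELISA-measured MIG in dosed HUVEC 3C cultures at 24 h, analysed by bidirectional fitting with DMSO defining baseline activity.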
# [11] = BSK_3C_SRB: Viability Assessment in the BioMAP Diversity Plus: 3C Assay (AID 2283023; active = hit-call score of the fitted dose curve at least 0.9, where 1 is the maximum; inactive = score below 0.9;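 also: fitted both ways against DMSO so a hit may be signal rise or drop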); conditions: primary human endothelial cells (HUVEC)
# Procedure, shortened: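 Absorbance at 560 nm of sulforhodamine B-stained (0.1%) total protein served as a cytotoxicity readout in human umbilical vein endothelial cells, 24 h after chemical treatment. Signal was fitted bidirectionally relative to DMSO.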
# [12] = read-out: Matrix Metallopeptidase 1 (MMP1), MMP1 (gene 4312); experiment: BSK_BE3C_MMP1: BioMAP Diversity Plus: BE3C Assay for Matrix Metallopeptidase 1 (MMP1) Biomarker Activity (AID 2283024; active = hit-call score of the fitted dose curve at least 0.9, where 1 is the maximum; inactive = score below 0.9); conditions: primary human bronchial epithelial cells; actives raise or lower the signal
# Procedure, shortened: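 In this multiplexed primary-cell system, human bronchial epithelium received chemicals for 24 h before an ELISA for MMP1. Values reflect bidirectional fits normalised to the DMSO baseline.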
# [13] = BSK_3C_Vis: BioMAP Diversity Plus: 3C Assay for Morphology Visualization (AID 2283025; active = hit-call score of the fitted dose curve at least 0.9, where 1 is the maximum; inactive = score below 0.9;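 also: fitted both ways so gain or loss versus DMSO counts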;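 as to AC50: light microscopy image of cell morphology used as background control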); conditions: primary human endothelial cells (HUVEC)
# Procedure, shortened: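 Light-microscopy morphology readout, 24 h exposure, human primary umbilical vein endothelium; analysed relative to DMSO with bidirectional fitting.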
# [14] = BSK_4H_SRB: Viability Assessment in the BioMAP Diversity Plus: 4H Assay (AID 2283027; active = hit-call score of the fitted dose curve at least 0.9, where 1 is the maximum; inactive = score below 0.9;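 also: cells exposed to compound for 24 h before staining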;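 as to AC50: curves fitted both ways versus DMSO so AC50 may be loss or gain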); conditions: primary human endothelial cells (HUVEC)
# Procedure, shortened: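 Cytotoxicity read-out in primary human endothelial cells: after 24 h compound exposure, cells were TCA-fixed (10%), stained with 0.1% SRB and absorbance taken at 560 nm. Values fitted in both directions relative to DMSO.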
# [15] = read-out: Urokinase-type plasminogen activator receptor (uPAR), PLAUR (gene 5329); experiment: BSK_4H_uPAR: BioMAP Diversity Plus: 4H Assay for Urokinase-type plasminogen activator receptor (uPAR) Biomarker Activity (AID 2283030; active = hit-call score of the fitted dose curve at least 0.9, where 1 is the maximum; inactive = score below 0.9); conditions: primary human endothelial cells (HUVEC); actives raise or lower the signal
# Procedure, shortened: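 Cell-surface uPAR ELISA signal, measured 24 h after dosing human umbilical vein endothelial cells, was analyzed with bidirectional fitting relative to DMSO. Parallel SRB staining of total protein tracked overt cytotoxicity.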
# [16] = read-out: Vascular endothelial growth factor receptor 2 (Homo sapiens) (UniProt P35968); experiment: BSK_4H_VEGFRII: BioMAP Diversity Plus: 4H Assay for Vascular endothelial growth factor receptor 2 (VEGFR2) Biomarker Activity (AID 2283031; active = hit-call score of the fitted dose curve at least 0.9, where 1 is the maximum; inactive = score below 0.9); conditions: primary human endothelial cells (HUVEC); actives raise or lower the signal
# Procedure, shortened: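 ELISA read-out of VEGFRII in primary human umbilical vein endothelium, taken 24 h after chemical treatment. Responses are expressed relative to DMSO, with bidirectional fitting.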
# [17] = read-out: Human Leukocyte Antigen - DR isotype (HLADR), HLA-DRA (gene 3122); experiment: BSK_BE3C_HLADR: BioMAP Diversity Plus: BE3C Assay for Human Leukocyte Antigen - DR isotype (HLADR) Biomarker Activity (AID 2283032; active = hit-call score of the fitted dose curve at least 0.9, where 1 is the maximum; inactive = score below 0.9); conditions: primary human bronchial epithelial cells; actives raise or lower the signal
# Procedure, shortened: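 BioMAP BE3C format: human bronchial epithelium, 24 h compound treatment, ELISA detection of HLA-DR, with bidirectional analysis relative to DMSO.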
# [18] = read-out: E-selectin (Homo sapiens) (UniProt P16581); experiment: BSK_3C_Eselectin: BioMAP Diversity Plus: 3C Assay for Eselectin Biomarker Activity (AID 2283015; active = hit-call score of the fitted dose curve at least 0.9, where 1 is the maximum; inactive = score below 0.9;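 also: cell surface E-selectin protein quantified by ELISA 24 h after dosing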); conditions: primary human endothelial cells (HUVEC); actives raise or lower the signal
# Procedure, shortened: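 ELISA read-out of E-selectin on endothelial monolayers after 24 h chemical treatment. Human umbilical vein primary cells served as the system, with DMSO defining baseline activity for bidirectional fitting.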
# [19] = read-out: Pselectin, SELP (gene 6403); experiment: BSK_4H_Pselectin: BioMAP Diversity Plus: 4H Assay for Pselectin Biomarker Activity (AID 2283026; active = hit-call score of the fitted dose curve at least 0.9, where 1 is the maximum; inactive = score below 0.9); conditions: primary human endothelial cells (HUVEC); actives raise or lower the signal
# Procedure, shortened: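 Bidirectional fits against DMSO gave the endpoint. Cells: primary human umbilical vein endothelium, chemical-treated for 24 h before ELISA detection of P-selectin.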
# Chain of human Retinoid X Receptor beta (RXRb), RXRB (gene 6257) (P28702 whole entry, looked up, the tested form may be a part): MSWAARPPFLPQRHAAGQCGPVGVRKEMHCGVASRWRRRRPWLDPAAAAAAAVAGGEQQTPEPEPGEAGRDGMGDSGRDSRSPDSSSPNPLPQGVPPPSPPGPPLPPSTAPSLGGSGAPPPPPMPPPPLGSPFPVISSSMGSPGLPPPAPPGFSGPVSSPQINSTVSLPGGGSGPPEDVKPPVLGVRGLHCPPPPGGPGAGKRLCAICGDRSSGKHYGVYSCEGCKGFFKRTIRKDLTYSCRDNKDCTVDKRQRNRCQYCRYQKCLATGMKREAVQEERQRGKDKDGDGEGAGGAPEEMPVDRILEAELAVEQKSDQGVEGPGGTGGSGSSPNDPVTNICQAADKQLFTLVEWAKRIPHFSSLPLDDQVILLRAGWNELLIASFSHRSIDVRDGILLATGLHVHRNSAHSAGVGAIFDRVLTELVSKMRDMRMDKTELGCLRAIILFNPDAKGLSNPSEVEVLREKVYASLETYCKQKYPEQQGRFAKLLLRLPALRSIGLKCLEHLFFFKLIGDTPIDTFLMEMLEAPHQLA
# Chain of human Vitamin D Receptor (VDR), VDR (gene 7421) (P11473 whole entry, looked up, the tested form may be a part): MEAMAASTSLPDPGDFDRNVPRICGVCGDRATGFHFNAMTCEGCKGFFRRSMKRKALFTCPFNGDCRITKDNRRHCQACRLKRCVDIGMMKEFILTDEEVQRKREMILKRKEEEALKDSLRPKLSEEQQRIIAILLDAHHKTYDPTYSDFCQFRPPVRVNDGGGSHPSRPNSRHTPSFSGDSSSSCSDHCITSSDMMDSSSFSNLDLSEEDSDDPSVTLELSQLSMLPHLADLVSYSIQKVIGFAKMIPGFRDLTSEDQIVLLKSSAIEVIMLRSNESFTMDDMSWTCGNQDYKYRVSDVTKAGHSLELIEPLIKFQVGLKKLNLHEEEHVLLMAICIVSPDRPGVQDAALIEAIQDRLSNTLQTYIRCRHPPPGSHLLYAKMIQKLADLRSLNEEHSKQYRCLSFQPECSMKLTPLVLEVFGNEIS
# Chain of human Thyroid Receptor alpha (THRa1), THRA (gene 7067) (P10827 whole entry, looked up, the tested form may be a part): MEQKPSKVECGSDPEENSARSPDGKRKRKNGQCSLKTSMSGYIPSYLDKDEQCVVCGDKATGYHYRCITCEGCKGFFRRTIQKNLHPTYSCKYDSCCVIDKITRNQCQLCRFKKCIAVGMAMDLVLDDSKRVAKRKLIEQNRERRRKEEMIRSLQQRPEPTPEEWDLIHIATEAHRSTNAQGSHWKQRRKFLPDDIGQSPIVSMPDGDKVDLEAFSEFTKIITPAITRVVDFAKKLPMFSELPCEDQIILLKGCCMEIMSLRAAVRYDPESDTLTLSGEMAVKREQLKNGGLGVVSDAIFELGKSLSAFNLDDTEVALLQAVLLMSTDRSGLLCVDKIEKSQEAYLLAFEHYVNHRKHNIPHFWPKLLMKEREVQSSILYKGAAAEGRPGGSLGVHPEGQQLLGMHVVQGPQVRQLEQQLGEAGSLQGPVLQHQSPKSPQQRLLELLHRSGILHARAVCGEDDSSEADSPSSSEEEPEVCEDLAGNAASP
# Chain of Retinoic acid receptor RXR-alpha (Homo sapiens) (P19793 whole entry, looked up, the tested form may be a part): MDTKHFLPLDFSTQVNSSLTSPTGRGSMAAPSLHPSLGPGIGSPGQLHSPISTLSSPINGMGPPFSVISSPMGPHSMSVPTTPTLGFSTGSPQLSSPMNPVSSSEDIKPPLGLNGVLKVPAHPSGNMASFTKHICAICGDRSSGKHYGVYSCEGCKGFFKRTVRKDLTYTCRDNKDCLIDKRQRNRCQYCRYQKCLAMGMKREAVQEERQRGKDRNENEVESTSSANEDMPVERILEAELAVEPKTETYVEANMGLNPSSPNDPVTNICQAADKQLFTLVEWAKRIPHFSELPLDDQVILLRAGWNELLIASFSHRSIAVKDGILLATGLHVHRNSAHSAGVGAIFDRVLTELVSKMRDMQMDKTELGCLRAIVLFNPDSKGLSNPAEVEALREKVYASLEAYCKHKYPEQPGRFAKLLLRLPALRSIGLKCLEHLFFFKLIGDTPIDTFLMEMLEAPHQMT
# Chain of E-selectin (Homo sapiens) (P16581 whole entry, looked up): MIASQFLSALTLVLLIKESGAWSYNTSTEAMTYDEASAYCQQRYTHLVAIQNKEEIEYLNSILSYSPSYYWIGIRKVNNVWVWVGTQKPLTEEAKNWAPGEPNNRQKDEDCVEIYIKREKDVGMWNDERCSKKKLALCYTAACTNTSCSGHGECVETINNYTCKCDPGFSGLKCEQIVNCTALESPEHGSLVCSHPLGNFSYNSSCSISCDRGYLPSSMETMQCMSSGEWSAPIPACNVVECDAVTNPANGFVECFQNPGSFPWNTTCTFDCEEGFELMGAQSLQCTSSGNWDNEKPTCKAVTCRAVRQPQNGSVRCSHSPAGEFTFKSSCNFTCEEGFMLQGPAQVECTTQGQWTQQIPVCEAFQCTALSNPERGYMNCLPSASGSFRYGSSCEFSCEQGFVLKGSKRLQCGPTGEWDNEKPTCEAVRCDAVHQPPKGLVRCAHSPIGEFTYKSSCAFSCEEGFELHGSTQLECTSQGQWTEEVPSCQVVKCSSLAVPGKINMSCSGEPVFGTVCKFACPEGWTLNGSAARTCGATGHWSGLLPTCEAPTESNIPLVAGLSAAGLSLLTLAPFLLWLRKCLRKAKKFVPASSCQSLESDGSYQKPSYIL
compound,measurement,setting,value
CC(C)=CCC[C@H](C)CCO,outcome,[1],inactive
same,outcome,[2],inactive
CC1(C)O[C@@H]2C[C@H]3[C@@H]4C[C@H](F)C5=CC(=O)CC[C@]5(C)[C@H]4[C@@H](O)C[C@]3(C)[C@]2(C(=O)CO)O1,outcome,[1],inactive
same,AC50,[3],31800 nM (active)
same,outcome,[2],inactive
same,outcome,[4],inactive
Nc1ccc(N=Nc2ccccc2)c(N)n1,outcome,[1],inactive
same,outcome,[3],inactive
same,outcome,[4],inactive
CN(C)c1ccc(N=Nc2ccccc2C(=O)O)cc1,outcome,[1],inactive
same,outcome,[3],inactive
same,outcome,[4],inactive
COCc1c(C(C)C)nc(C(C)C)c(/C=C/[C@@H](O)C[C@@H](O)CC(=O)O)c1-c1ccc(F)cc1,outcome,[1],inactive
same,outcome,[3],inactive
same,outcome,[5],inactive
same,AC50,[6],4730 nM (active)
same,AC50,[7],7.77 nM (active)
same,AC50,[8],106 nM (active)
same,AC50,[9],68.5 nM (active)
same,outcome,[10],inactive
same,outcome,[4],inactive
same,AC50,[11],43.4 nM (active)
same,outcome,[12],inactive
same,AC50,[13],9.41 nM (active)
same,AC50,[14],19.2 nM (active)
same,AC50,[15],456 nM (active)
same,outcome,[16],inactive
same,outcome,[17],inactive
C(=CC=Nc1ccccc1)C=CNc1ccccc1,outcome,[1],inactive
same,outcome,[3],inactive
same,outcome,[4],inactive
CCCCCCCCCCOS(=O)(=O)O,outcome,[1],inactive
same,outcome,[3],inactive
same,outcome,[4],inactive
O=C(Nc1cccc(C(F)(F)F)c1)c1cc(Br)cc(Br)c1O,outcome,[1],inactive
same,outcome,[3],inactive
same,outcome,[2],inactive
same,outcome,[4],inactive
Cc1ccc2c(c1)C(=O)c1ccccc1C2=O,outcome,[1],inactive
same,outcome,[3],inactive
same,outcome,[4],inactive
O=C(/C=C/C=C/c1ccc2c(c1)OCO2)N1CCCCC1,outcome,[1],inactive
same,outcome,[4],inactive
CCCCCC(C)O (stereo not drawn),outcome,[1],inactive
same,outcome,[4],inactive
CC1OC1C1CCC2(C)OC2C1 (stereo not drawn),outcome,[1],inactive
same,outcome,[18],inactive
same,outcome,[5],inactive
same,outcome,[6],inactive
same,outcome,[7],inactive
same,outcome,[8],inactive
same,outcome,[9],inactive
same,outcome,[10],inactive
same,outcome,[11],inactive
same,outcome,[12],inactive
same,outcome,[13],inactive
same,outcome,[19],inactive
same,outcome,[14],inactive
same,AC50,[15],90.7 nM (active)
same,outcome,[16],inactive
same,outcome,[17],inactive
COC(=O)/C=C/C(C)=C\C=C\C(C)=C\C=C\C=C(C)\C=C\C=C(C)\C=C\C(=O)O,outcome,[1],inactive
same,outcome,[4],inactive
